The source of these data is the supplement of paper PMC6555819.

Common to all, as to test: PBM binding z-score (relative to random genomic background probes); higher = stronger binding; sequences stand for … in GC…GCGATTGACAGCGTAGAATGAAGG
In experiment [1] the test system is FXR:RXRa (NR concentration 270 nM, RXRa partner concentration 90 nM). In a few lines: (§1)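 The probes on custom Agilent 4×180K protein-binding microarrays were double-stranded, with 34-nt variable regions bearing direct-repeat seeds, single-nucleotide variants, half-site ablations and random human genomic background sequences. Incubation lasted 1 h with ligand-free nuclear receptor dimers in PBS pH 7.4, 2% milk, 0.02% Triton X-100, 1 mM DTT, 0.2 mg/mL BSA and 0.4 mg/ml salmon testes DNA. Antibodies against each partner (one per run) detected bound dimers, and fluorescence scans were regression-normalized. Binding z-scores take the random background probes as reference.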

In experiment [2] the test system is LXRa:RXRa (NR concentration 270 nM, RXRa partner concentration 90 nM). The procedure, abridged: as §1
In experiment [3] the test system is LXRa homodimer (NR concentration 270 nM). In a few lines: as §1
The subject of experiment [4] is LXRb:RXRa (NR concentration 270 nM, RXRa partner concentration 90 nM). In a few lines:
as §1

For experiment [5], the system named is LXRb homodimer (NR concentration 270 nM). The procedure, abridged:
as §1

Experiment [6] has as its system PPARa:RXRa (NR concentration 270 nM, RXRa partner concentration 90 nM). In a few lines:
as §1

For experiment [7], the system named is PPARg:RXRa (NR concentration 180 nM, RXRa partner concentration 90 nM). In a few lines: as §1
Experiment [8] relates to PPARg:RXRa 270nM:90nM, anti-RXR (NR concentration 270 nM, RXRa partner concentration 90 nM). The procedure, abridged: as §1
Experiment [9] deals with PPARg:RXRa 30nM:10nM, anti-RXR (NR concentration 30 nM, RXRa partner concentration 10 nM). The procedure, abridged: as §1
Experiment [10] concerns PPARg:RXRa 90nM:30nM, anti-RXR (NR concentration 90 nM, RXRa partner concentration 30 nM). The procedure, abridged: as §1
The subject of experiment [11] is PPARg:RXRa DBDmut IVT, anti-RXR (DBD mutation: RXRa K156A/R161A, NR concentration 270 nM, RXRa partner concentration 90 nM). The procedure, abridged: as §1
Experiment [12] deals with PPARg:RXRa IVT, anti-PPARg (NR concentration 270 nM, RXRa partner concentration 90 nM). In a few lines:
as §1

Experiment [13] has as its system PPARg DBDmut:RXRa IVT, anti-PPARg (DBD mutation: PPARg1 K132A/R137A, NR concentration 270 nM, RXRa partner concentration 90 nM). In a few lines:
as §1

For experiment [14], the system named is PPARg DBDmut IVT, anti-PPARg (DBD mutation: PPARg1 K132A/R137A, NR concentration 270 nM). The procedure, abridged: as §1
For experiment [15], the system named is PPARg homodimer (NR concentration 180 nM). In a few lines: as §1
The test system of experiment [16] is PXR:RXRa (NR concentration 270 nM, RXRa partner concentration 90 nM). In a few lines:
as §1

Experiment [17] deals with PXR homodimer (NR concentration 270 nM). The procedure, abridged:
as §1

In experiment [18] the test system is RARa:RXR (NR concentration 270 nM, RXRa partner concentration 90 nM). In a few lines:
as §1

Experiment [19] deals with RARa homodimer (NR concentration 270 nM). The procedure, abridged:
as §1

In experiment [20] the test system is RARb:RXRa (NR concentration 270 nM, RXRa partner concentration 90 nM). In a few lines: as §1

Turning to CCAGACAGGTGAGAACGTAACTCAGCCTCGATTA, the PBM binding z-score was -0.0139 in [1]; -0.0409 in experiment [2]; 0.178 in [3]; 0.22 in [4]; -0.463 in experiment [5]; 0.136 in experiment [6]. The PBM binding z-score in experiment [7] was 0.444; in experiment [8], -0.545; in experiment [9] it was -0.231; in experiment [10], -0.422; in experiment [11] it was 0.85; in experiment [12], 0.49. Besides, the PBM binding z-score in experiment [13] was 0.0295; in experiment [14] it was -0.354; in experiment [15] it was 0.692; in experiment [16], -0.267; in experiment [17] it was 0.209; in experiment [18] it was -0.0422. Besides, the PBM binding z-score in experiment [19] was found to be 0.428; in experiment [20], 0.192.
On to ACTTACGGGTCAACGTGGTTATAGCACGCGTATA, for which the PBM binding z-score is 6.4 in [1]; 4.01 in [2]; 0.422 in experiment [3]; 3.75 in experiment [4]; 0.534 in experiment [5]; 5.52 in experiment [6]. The PBM binding z-score in experiment [7] came to 5.08; in experiment [8] it was 5.39; in experiment [9] it was 1.88; in [10], 4.03; in experiment [11] it was 3.4; in experiment [12] it was 3.77. Further, the PBM binding z-score in experiment [13] came out at 1.64; in experiment [14], 1.34; in experiment [15] it was 2.74; in [16], 3.45; in experiment [17], 0.0483; in [18], 4.28. The PBM binding z-score came out at 1.23 in experiment [19] and 4.02 in experiment [20].
CGAACTAGGTCACAGAGGTCAAAGTCCGTGCGTA: the PBM binding z-score in experiment [1] was 7.51; in [2], 6.91; in [3], 7.06; in experiment [4], 6.5; in [5], 1.96; in experiment [6], 6.56. In addition, the PBM binding z-score was found to be 10.2 in experiment [7]; 8.5 in experiment [8]; 7.02 in [9]; 8.62 in [10]; 8.62 in experiment [11]; 8.94 in experiment [12]. Also, the PBM binding z-score in [13] is 8.99; in experiment [14] it was 6.82; in experiment [15], 9.8; in experiment [16], 6.92; in experiment [17], 13.2; in [18], 7.77. Besides, the figures for the PBM binding z-score in experiment [19] and in experiment [20] were 5.26 and 5.23, respectively.
TCGAGTAGGTTCGTCGGGGCATTCAGCCAACATA: the PBM binding z-score in [1] was 0.282; in experiment [2], 0.37; in experiment [3] it was -0.315; in experiment [4], 0.726; in [5], -0.765; in [6] it was 0.757. The PBM binding z-score is -0.436 in experiment [7]; 0.394 in experiment [8]; 0.955 in experiment [9]; 0.64 in experiment [10]; 0.771 in [11]; -0.0233 in [12]. Further, the PBM binding z-score in experiment [13] is -1.34; in experiment [14] it was -1.13; in experiment [15], -0.174; in experiment [16] it was 0.391; in [17], -0.361; in experiment [18], 0.296. For the same sequence, the PBM binding z-score was -0.807 in experiment [19] and 0.556 in experiment [20].
As for AAGACAGGGTCATCGTAGGCCAGAGTACGCACAG, the PBM binding z-score in [1] is 7.28; in experiment [2], 5.76; in experiment [3] it was 0.0665; in experiment [4], 4.06; in experiment [5] it was 0.0441; in experiment [6], 6.02. Also, the PBM binding z-score in [7] is 5.91; in experiment [8] it was 5.77; in experiment [9] it was 2.38; in experiment [10], 3.94; in [11], 1.48; in [12], 2.99. The PBM binding z-score in experiment [13] stood at 0.884; in experiment [14], 0.174; in [15], 1.25; in [16] it was 4.95; in experiment [17], 0.0301; in experiment [18], 4.92. For the same sequence, the PBM binding z-score was determined as 0.453 in experiment [19] and 4.23 in [20].
As to TGAATGAGGTTATTAGATCAGGGAACGTTGCAAA, the PBM binding z-score in experiment [1] was determined as 1.98; in [2] it was 1.62; in [3], 0.0291; in [4], 1.3; in [5], 0.0407; in experiment [6], 3.09. For the same sequence, the PBM binding z-score in experiment [7] is 2.46; in [8] it was 2.61; in [9], 0.886; in experiment [10] it was 1.65; in experiment [11], 2.05; in experiment [12] it was 2.98. Also, the PBM binding z-score in experiment [13] worked out at 1.48; in experiment [14], 0.859; in [15], 0.948; in experiment [16], 0.902; in [17], 0.241; in experiment [18], 1.43. Also, the PBM binding z-score in [19] was determined as 0.496; in [20] it was 1.24.
On to TCTCGGAGGACACGAAATGTCAGAGCTCGACATC, for which the PBM binding z-score in [1] was 0.755; in experiment [2] it was 0.358; in experiment [3], -0.2; in experiment [4], 0.313; in experiment [5] it was -0.55; in experiment [6], 0.168. For the same sequence, the PBM binding z-score is 0.208 in experiment [7]; 1.09 in experiment [8]; 2.37 in experiment [9]; 1.62 in experiment [10]; 1.31 in experiment [11]; -0.0738 in experiment [12]. Further, the PBM binding z-score in experiment [13] was 0.273; in [14] it was -0.287; in [15], -0.365; in experiment [16] it was -0.0137; in experiment [17], -0.515; in experiment [18] it was 0.332. In addition, the PBM binding z-score is -0.679 in experiment [19] and 1.56 in experiment [20].
